Source: PubChem (National Center for Advancing Translational Sciences (NCATS))
Pf Dd2 inh: qHTS Primary assay for Inhibitors of Plasmodium falciparum Dd2 growth in vitro. 120,000 compounds, 4.3% hits. Potency, µM (series often up to 28.9 µM), for inactives: at the top dose activity, negative = inhibition, actives largely listed as inhibitors. P. falciparum Dd2 growth, SYBR Green, 72 h; active = well fitted inhibition curve with a large enough effect;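 also: plate controls were DMSO vehicle for no effect and reference drug for full effect; nearly all actives have a fitted effect of over 65% in size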
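Readout: SYBR Green fluorescence, 485 nm excitation, 535 nm emission, after ~16 h lysis at 37C. Before that, Dd2-infected red cells (2.5% hematocrit) grew 72 h with compound, 29 uM top final concentration.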
Numbers without * were called inactive; i = inactive; [ ] = dose if it differs, or a comment. The sample as a whole holds a higher share of hits than the screen did. Potency is read from the fitted curve at half-maximal effect.

SMILES	Pf Dd2 inh
CCC(=O)N1Cc2ccccc2CC2(CCN(Cc3ccncc3)C2)C1 (stereo unspecified)	-24%
Cc1ccccc1-n1nc(C)c(CCC(=O)NC2CC2)c1Oc1ccccc1	i
Fc1ccc(F)c(CN2CCC(Oc3ccccc3-c3nc(C4CCOCC4)no3)C2)c1 (stereo unspecified)	4.5µM*
Cc1noc(-c2ccccc2OC2CCN(C(=O)c3cnccn3)C2)n1 (stereo unspecified)	14%
Cc1cccc(C(=O)N2CCC(C(NC(=O)c3ccccc3)C(=O)N3CCCCC3)CC2)c1 (stereo unspecified)	11µM*
O=C(c1ccncc1)N1CC2CCC(C1)N2Cc1cccc(Cl)c1	17%
Cc1ccc(OCc2nc(C3CN(C(=O)C4CCCO4)C3)no2)cc1 (stereo unspecified)	8%
Cc1ccc(C)c(NC(=O)c2cc3n(n2)CC(c2ccc(Cl)cc2)OC3)c1 (stereo unspecified)	i
COc1ccccc1CCN1CCCC(CN(C)C(=O)C(=O)c2cccn2C)C1 (stereo unspecified)	14µM*
O=C(NCc1ccc2c(c1)OCO2)c1cnc2c(c1)N(Cc1ccccc1)CCC2	23%[44.1 µM]
COC1CN(c2cccc(F)c2)C12CCN(C(=O)c1ccnn1C)CC2 (stereo unspecified)	15%
Cc1noc(-c2ccn3c(CNC(=O)c4ccc(F)cc4Cl)nnc3c2)n1	-22%
COc1ccc(NC(=O)c2cc3c(N4CCSCC4)nc(C)cn3n2)cc1F	28%
CC(C)(C)c1ccc(C(=O)Nc2onc3c2CCCC3)cc1	7.9µM*
COCc1nc2nc(-c3ccccc3)c(-c3ccccc3OC)cc2n1C	-6%[44.1 µM]
Cc1ccc(S(=O)(=O)N2CCN(C3CCN(Cc4cccnc4)C3=O)CC2)cc1C (stereo unspecified)	i
OCc1n[nH]c2c1CN(Cc1cccc(OCC(O)CN3CCOCC3)c1)CC2 (stereo unspecified)	-9%
Cn1nccc1C(=O)N1CCCC(Cc2noc(-c3ccccn3)n2)C1 (stereo unspecified)	3%
CCOC(=O)C1CCN(C(=O)c2ccc3c(c2)sc2nc(-c4ccc(OCC)cc4)cn23)CC1	8.9µM*
O=C([C@H]1C[C@@H](F)CN1S(=O)(=O)Cc1ccc(Cl)cc1)N1CCOCC1	i
CCn1c(CO)nnc1C1CC(NC(=O)CCn2c(=O)[nH]c3ccccc32)C1 (stereo unspecified)	2%
COc1ccc(C(=O)NCCn2ccn3nc(-c4cc(C)ccc4C)cc3c2=O)c(OC)c1	-2%
CC(=O)N1CCC2(CC1)CN(C(=O)c1ccc3[nH]ccc3c1)Cc1ccccc1O2	10µM*
CCOC(=O)N1CCC(NC(=O)c2cnn(-c3ccc(C)cc3)c2C2CCN(C(=O)OC(C)(C)C)CC2)CC1	11µM*
c1coc(-c2nc(C3CCOC3)nn2C2Cc3ccccc3C2)c1 (stereo unspecified)	-19%
SMILES	Pf Dd2 inh
CC(C)N1C[C@H](O)C[C@H]1c1nnc2n1CCN(C(=O)c1ccco1)CC2	0%
Cc1cccc(N2CCN(C(=O)c3ccc4c(c3)N(Cc3cccc(Cl)c3)C(=O)c3ccccc3S4=O)CC2)c1C (stereo unspecified)	-7%
CCCC(=O)N1CCc2cc(OC)c(OC)cc2C1COc1ccccc1OC (stereo unspecified)	13µM*
Cc1cnc(C(=O)N2CCCC(c3nc(C4CCOCC4)no3)C2)cn1 (stereo unspecified)	27%
c1ccc(C(c2ccccc2)N2CCN(Cc3nc(-c4ccccn4)no3)CC2)cc1	-5%
Cc1nn(-c2ccc(F)cc2)c(Oc2ccc(F)cc2F)c1CCC(=O)NCC1CCCO1 (stereo unspecified)	i
O=C1[C@@H]2C[C@@H](CN2C(=O)C2CC2)Oc2ccccc2N1Cc1ccccc1	i
COc1ccc(-c2oc3ncn4nc(-c5ccccc5C)nc4c3c2-c2ccc(OC)cc2)cc1	58%
CCOC(=O)c1c(C)sc(-c2c(-c3cc(C)ccc3C)[nH]c3c2c(=O)n(C)c(=O)n3C)c1O	10µM*
COc1cc(CNCCCO)ccc1OCC(O)CN1CCSCC1 (stereo unspecified)	-13%
CCc1ccc(NC(=O)c2ccc(F)c(S(=O)(=O)N(C)C3CCCCC3)c2)cc1	11µM*
CCN(CC)C(=O)C1CCN(S(=O)(=O)c2c(C)noc2/C=C/c2cccc(OC)c2)CC1	-21%
O=C(Nc1cccc2ccccc12)O[C@@H]1CO[C@H]2[C@@H]1OC[C@@H]2n1nnnc1SC1CCCC1	i
CN(C)C[C@@H]1CN(C2CCOCC2)C[C@H]1NC(=O)C1CC=CCC1 (stereo partly specified)	4%
Cc1ccc(C2(O)CCN(CC(c3ccccc3)c3ccccc3)CC2)nc1	2.8µM*
Cc1oc(C(O)c2cncnc2)nc1C(=O)Nc1ccc(N2CCOCC2)cc1 (stereo unspecified)	-1%[44.1 µM]
COCCNC(=O)C[C@@H]1O[C@H](Cn2cc(CN(C)Cc3ccccc3)nn2)[C@@H](O)[C@H]1O	i
O=C(C[C@@H]1O[C@H](CNC(=O)Nc2cccc(F)c2)[C@@H](O)[C@H]1O)NCCN1CCOCC1	16%
COc1ccccc1N1CCN([C@H]2[C@@H]3OC[C@@H](O3)[C@@H](NCc3ccc(N(C)C)cc3)[C@@H]2O)CC1	-3%
COCc1cc(C[C@@H]2C[C@H](NC(=O)c3ccco3)C2(C)C)no1	10µM*
CN(C)C(=O)N1CCCC(c2nc(-c3ccccc3)no2)CCNC(=O)CC1 (stereo unspecified)	7%
Fc1ccccc1-c1noc(-c2nc(-c3ccccc3F)no2)n1	-1%
Cc1cccc(OCC(=O)N2C[C@@H](CO)[C@H](c3ccccn3)C2)c1	-35%
COCCN1C(=O)c2ccccc2C(C(=O)NCc2ccccc2F)C12CCCCC2 (stereo unspecified)	-25%
CCn1ncc(N2CCCC(CC(=O)N3CCCCC3)C2)cc1=O (stereo unspecified)	i
SMILES	Pf Dd2 inh
COc1ccccc1C(=O)Nc1cccc(C2OC(=O)N(Cc3ccc(C)cc3)C2C(N)=O)c1 (stereo unspecified)	-9%
NC(=O)[C@@H]1CCCN1CC[C@H]1CN(C(=O)C2CCCC2)CC[C@H]1CC(=O)O	1%[44.1 µM]
CCCC(=O)N1Cc2ccccc2CC2(CCN(Cc3ccncc3)C2)C1 (stereo unspecified)	11µM*
COCCNC(=O)[C@@H]1C[C@@H](O)CN1C1CCN(C(=O)c2ccc(C(C)C)cc2)CC1	-14%
COc1ccc(Cl)cc1NC(=O)c1sc2nc3c(cc2c1N)N1CCC3CC1	11%
Cc1ccsc1[C@@H]1CCN(C(=O)CCc2ccc(F)cc2F)C[C@H]1O	-9%
O=C1CCCCC(CNC(=O)C2(c3ccccc3)CC2)N1 (stereo unspecified)	8%
Cn1c(=O)c2ccnn2c2ccc(C(=O)Nc3ccc(N4CCOCC4)cc3)cc21	i
CC(C)Oc1cccc2c1c(NC(=O)c1ccn(C)n1)nn2Cc1ccccc1	8.9µM*
COCCN1CCN(C[C@@H]2C=C(C)[C@H](Cc3nnc(-c4ccc(N(C)C)cc4)o3)C[C@H]2C(C)C)CC1	4µM*
CNC(=O)c1cc2cc(-c3c(C)noc3C)nc(-c3cccnc3OC)c2o1	i
CCC1(N2CCN(C(=O)c3ccc(N(C)C)cc3)CC2)CCN(C(=O)NC)C1 (stereo unspecified)	-18%
CCC1CCCCN1C(=O)CSc1nc(-c2ccc(OC)c(OC)c2)cc(C(F)(F)F)n1 (stereo unspecified)	i
Cc1ccc(C(=O)N2CCC(Cc3nc(-c4ccccc4)no3)CC2)c(C)c1	i
CCOCCOC1CCN(S(=O)(=O)Cc2ccccc2F)CC1	17%
COc1ccccc1CC(=O)N1CCC2(CC1)NC(=O)N(Cc1ccccc1)C2=O	13%
COc1cccc(C(=O)N2CCC(N3C[C@H](O)C[C@H]3C(=O)NC3CC3)CC2)c1	-17%
